{
  "source": "PubChem BioAssay (NCI)",
  "note": "Several values for one entry are separate records, joined by “and”; a condition that tells them apart may be missing. Equal entries are not always repeated. About 83,000 compounds went through this panel and 20% of them were active in at least one assay; those are over-represented in the sample as a whole.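 Negative percent growth values reflect cell death: -40 means 40% of the cells present at the start died, and -100 means all died.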 Activity calls are given as the source filed them. Rule for the calls: active = growth percent below 10; inactive = the rest.",
  "data": [
    {"tested_on": "MDA-MB-468 breast", "assay": "NCI-60 one-dose screen, 48 h (100 = growth as untreated, 0 = no growth, -100 = all killed)", "conditions": "10 µM unless noted", "values": [
      {"smiles": "CC/C=C\\C[C@@H](O)C/C=C1/C(=O)C=C[C@H]1C/C=C\\CCCC(=O)OC", "growth": "15.9% (inactive)"},
      {"smiles": "Cc1c(N2CCCCC2)[nH]c2ccccc12", "growth": "121% (inactive)"},
      {"smiles": "COc1cc2c3c(c(=O)oc2cc1OS(=O)(=O)c1ccc(C(F)(F)F)cc1)CCCCC3", "growth": "67% (inactive)"},
      {"smiles": "C=C1CC[C@@H]2[C@](C)(COC(C)=O)[C@H](OC(C)=O)CC[C@@]2(C)[C@@H]1CC(NCc1ccc(F)cc1)C1=CCOC1=O", "note": "(stereo not given in full)", "growth": "27.5% (inactive)"},
      {"smiles": "CCN(CC)C(=O)C[N+](C)(C)CCOC(c1ccccc1)c1ccccc1", "growth": "109% (inactive)"},
      {"smiles": "COc1cc(OC)c(/C=C/C(=O)c2c(N)cc(OC)cc2OC)c(OC)c1", "growth": "-17.1% (active)"},
      {"smiles": "CCOC(=O)n1cc(C2=C(c3ccc(OC)c(OC)c3)COC2=O)c2ccccc21", "growth": "-41.8% (active)"},
      {"smiles": "Cc1nc2cc(Nc3nc(Nc4ccc(F)cc4)nc(-c4ccc(Cl)cc4)n3)ccc2n1Cc1ccccc1", "growth": "74.3% (inactive)"},
      {"smiles": "O=C(O)C[C@H](O)C[C@H](O)/C=C/c1c(C2CC2)nc2ccccc2c1-c1ccc(F)cc1", "growth": "75.1% (inactive)"},
      {"smiles": "Cn1ccc(=O)c(C(=O)Nc2nsc3ccc([N+](=O)[O-])cc23)c1", "growth": "87.1% (inactive)"},
      {"smiles": "CC(=O)Nc1c(Br)cc2c(c1Br)Cc1cc(Br)ccc1-2", "growth": "-35.2% (active)"},
      {"smiles": "COc1cccc(NCc2nnc(Nc3ccc(Cl)cc3)c3ccccc23)c1", "growth": "-21.9% (active)"},
      {"smiles": "COc1cc(C2CC(=O)Nc3c2cnn3Cc2ccco2)cc2c1OCCO2", "note": "(stereo not given)", "growth": "73.8% (inactive)"},
      {"smiles": "O=C1Nc2ccccc2/C1=C/c1c[nH]c2ccccc12", "growth": "44.4% (inactive)"},
      {"smiles": "CC1(C)CC[C@]2(C(=O)N3CCCN(CC#N)CC3)CC[C@]3(C)C(=CC[C@@H]4[C@@]5(C)CC[C@H](O)C(C)(C)[C@@H]5CC[C@]43C)[C@H]2C1", "growth": "41.2% (inactive)"},
      {"smiles": "O=C(O)/C=C/c1cn(-c2ccccc2)nc1-c1ccc(F)cc1", "growth": "104% (inactive)"},
      {"smiles": "COc1cc(OC)c(/C=C/C(=O)c2ccc(Nc3ncnc4ccccc34)cc2)c(OC)c1", "growth": "-34.8% (active)"},
      {"smiles": "C[n+]1c2ccccc2nc2c(N)cc(N)cc21", "growth": "-5.14% (active)"},
      {"smiles": "Cc1cc2nc3c4cc(Cl)ccc4n(CCN(C)C)c3nc2cc1C", "growth": "-42.1% (active)"},
      {"smiles": "COc1ccc2occ(C3=C(c4c[nH]c5ccccc45)C(=O)N(O)C3=O)c2c1", "growth": "95.1% (inactive)"},
      {"smiles": "Brc1ccc(/C=C(/C2=NCCN2)n2ccc3ccccc32)cc1", "growth": "50.8% (inactive)"},
      {"smiles": "COc1ccc(-n2c(C)nc3c(c(C)nn3-c3ccccc3)c2=O)cc1", "growth": "-15.7% (active)"},
      {"smiles": "CCCN1C=C/C(=C\\C(=O)n2ccc3ccccc32)c2ccccc21", "growth": "7.36% (active)"},
      {"smiles": "O=C(NCCN1CCOCC1)c1cncnc1Nc1ccc2c(ccn2Cc2ccccn2)c1", "growth": "98% (inactive)"},
      {"smiles": "COC(=O)CCC(=O)C(=O)OC", "growth": "52.9% [10 mM] (inactive)"},
      {"smiles": "Cc1nn(-c2ccccc2)c(N2CCCCC2)c1/C=N/NC(=O)Cn1c(=O)sc2ccccc21", "growth": "85.5% (inactive)"},
      {"smiles": "CCNc1nc(-c2ccc(F)cc2)c(C#N)c(=O)n1C", "growth": "45% (inactive)"},
      {"smiles": "O=[N+]([O-])c1ccccc1/C=N\\Nc1ccccc1", "growth": "66.3% (inactive) and 89.3% (inactive)"},
      {"smiles": "CC(=O)Oc1ccc(C(c2ccc(OC(C)=O)cc2)c2ccccn2)cc1", "growth": "17.3% (inactive)"},
      {"smiles": "Cc1ccc(C)n1-c1ccccc1-n1c(C)ccc1C", "growth": "104% (inactive)"},
      {"smiles": "C=CCn1c(SCC(=O)Nc2ccc(C(=O)/C=C/c3cc(OC)c(OC)c(OC)c3)cc2)nnc1-c1ccccc1", "growth": "82% (inactive)"},
      {"smiles": "CC1(c2ccc(Br)cc2)NC(=O)NC1=O", "note": "(stereo not given)", "growth": "110% (inactive)"},
      {"smiles": "COc1cc(OC)c2cc(C(=O)c3ccc(C#N)cc3)c(=O)oc2c1", "growth": "94.1% (inactive)"},
      {"smiles": "CCOC(=O)c1nn(C2CCCCO2)c2ccc(NC(=O)CN3CCCC3)cc12", "note": "(stereo not given)", "growth": "111% (inactive)"},
      {"smiles": "Cc1cc(Nc2ccc(C)c(Cl)c2)n2nc(C(F)(F)F)nc2n1", "growth": "36.5% (inactive)"},
      {"smiles": "CCCCc1n(Cc2ccc3ccccc3n2)cc[n+]1Cc1ccc2ccccc2c1", "growth": "-31.4% (active)"},
      {"smiles": "CCOC(=O)c1nn(-c2ccc(S(N)(=O)=O)cc2)c2nc(C)cc(=O)n12", "growth": "99% (inactive)"},
      {"smiles": "O=C1c2cccnc2C(=O)c2c1c(C(=O)OCCc1ccccn1)c1ccccn21", "growth": "-23% (active)"},
      {"smiles": "COc1ccc(/C=N\\Nc2nc(SCCC(C)C)nc(-c3ccc(OC)cc3)c2C#N)cc1", "growth": "35.9% (inactive)"},
      {"smiles": "CCCCCCCCCCCCCCCCCCOc1ccccc1N", "growth": "101% (inactive)"}
    ]}
  ]
}
